# Test results as given in PMC12864922, “TDP-43 directly inhibits mRNA accumulation in neurites through modulation of mRNA stability”.
# In all, about 9,900 sequences were measured (“r (bound/input frequency ratio)”: median about 0.7, highest 2% from about 6.5 on). For the sample, the highest values were picked, then their nearest neighbours and some sequences at random.
# B1: ENSMUSG00000029028.198|Lrrc47 (ssRNA)
# RNA: GGGAGUUCUACAGUCCGACGAUCGCUUCGAUAUCCGCAUGCUAUGUGUACGCAUCUGUACCAGCACACAGCUGCCAUCCCUCGAGCCACAGUGCCUGGUCCUAAGGACCCAGCAGCUGCACAGAGGACUUGGUGGCCCCGUGCCUUGCCAUCUGGCUGAGAAGAGAACCAGACCCUCAGCCUUCCCCCUCGACACCUUCUCGUUGGUGACCUCUGACCUUAAAGGACCAUUUCUACCUUCUGUAAAAGAACACCUGUUUGGGGUUGCGUGCGGCUUUCAUCCUAAGGCCGUGCGAGAGCCGUUCUCUUGCGGUCGCACUAGUGUGGAAUUCUCGGGUGUCAAGG
# B2: ENSMUSG00000029636.117|Wasf3 (ssRNA)
# RNA: GGGAGUUCUACAGUCCGACGAUCGCUUCGAUAUCCGCAUGCUAGGAGCCCUGUGGGUACUCAUGUGGAAAGUGCCCACUGACUUUGGCAGAUGGAGUUCACUUUCAUGGCUAGCCCUGAUAGCGUUGGGCACCAGUUAGCCAGGCCAUGUUCAAGCUGCCUAGAGUCUGCAGAGCUUGCAUGGCAGAGCGGCCGCAUCUGGUUCCCUCCUACUCCACCCAGUGGAAAAGAGACCUCCACGUUUUAUUUUCUGGGAUCCCUGCUCCUCUGUUCACCAGGGAGUGAGCACAGGUCAGCACCUCACCUCUUGCGGUCGCACUAGUGUGGAAUUCUCGGGUGUCAAGG
# B3: ENSMUSG00000042529.497|Kcnj12 (ssRNA)
# RNA: GGGAGUUCUACAGUCCGACGAUCGCUUCGAUAUCCGCAUGCUAGGGCCCCUGCAGCUGGACCAUGUACAGGGCUCCCUGGGGCUUGUCCUCAGGGGCAGAGAAGGACAUGGUGGCAGCAGCACUGAGAACAGGAGCAUGGCCUCUCUCAGACCCCAGGGCAGUCAUUCAGUCUUUUCCAUGGACACUCCCCACCGCUCCACAUACUGCCUCCGCCUCAUUCUUGGGCUCUUCCUGCCUUGCUGUCUUUCCUUCCACACAGAAGCACCAAGCAUCAUCCAUUCCCAUAGGCAAGCCCAGGGCACCUCUUGCGGUCGCACUAGUGUGGAAUUCUCGGGUGUCAAGG
# B4: ENSMUSG00000058297.521|Spock2 (ssRNA)
# RNA: GGGAGUUCUACAGUCCGACGAUCGCUUCGAUAUCCGCAUGCUAGACCACGUGUGAUGGGUGGGCACAGGUCUGCCUUGCUCCAGCCCCCUCCCUUGGUUUCUGUUGGUACCCAUUUGGCUUUUAUCUGCUUUCUGCUUCACCACUAAGUGCGUAGGUGGGGUCUUUUGAUAUCGGCUCCCCAAAGCCCAAGCCCACAGCCCUAGGAGAGAACCAGGGGCCCAUCUUUGACACCUGGGCCAUCACGAGCCCUCCCGCCUGCAGUUGUCCUAGGGAAAGACCUGGGGGUGCAAAAGGAGAUUCAACUCUUGCGGUCGCACUAGUGUGGAAUUCUCGGGUGUCAAGG
# B5: ENSMUSG00000029028.17|Lrrc47 (ssRNA)
# RNA: GGGAGUUCUACAGUCCGACGAUCGCUUCGAUAUCCGCAUGCUACUGACAGGCUCCUGUAGGUGUGGGUGUGCUGUAGGUGUCUGUGUGGGUGUGGGUGUGCUGUAGGUGUCUGUGUGGGUGUGGGUGUGCUAUAGGUAUCUGUGGGUGUGCUGUAGGUGUCUGUGUGGGUGUGCUGUAGGUGUCUGUGUAGGUGUGGGUGUGCUGUAGGUGUCUGUGUGGGUGUGCUAGGUGUCUGUAUAGGUGUGGGUGUGCUGUAGAUGUCUGUGUAGGUAUGGGUGUGCUGUAGAUCUUUGUAGGUGUAGCUCUUGCGGUCGCACUAGUGUGGAAUUCUCGGGUGUCAAGG
# B6: ENSMUSG00000029028.14|Lrrc47 (ssRNA)
# RNA: GGGAGUUCUACAGUCCGACGAUCGCUUCGAUAUCCGCAUGCUACCACGUGACUGUGGUCCGCUGACAGGCUCCUGUAGGUGUGGGUGUGCUGUAGGUGUCUGUGUGGGUGUGGGUGUGCUGUAGGUGUCUGUGUGGGUGUGGGUGUGCUAUAGGUAUCUGUGGGUGUGCUGUAGGUGUCUGUGUGGGUGUGCUGUAGGUGUCUGUGUAGGUGUGGGUGUGCUGUAGGUGUCUGUGUGGGUGUGCUAGGUGUCUGUAUAGGUGUGGGUGUGCUGUAGAUGUCUGUGUAGGUAUGGGUGUGCUGUCUCUUGCGGUCGCACUAGUGUGGAAUUCUCGGGUGUCAAGG
# B7: ENSMUSG00000029028.33|Lrrc47 (ssRNA)
# RNA: GGGAGUUCUACAGUCCGACGAUCGCUUCGAUAUCCGCAUGCUACUGUGGGUGUGCUGUAGGUGUCUGUGUGGGUGUGCUGUAGGUGUCUGUGUAGGUGUGGGUGUGCUGUAGGUGUCUGUGUGGGUGUGCUAGGUGUCUGUAUAGGUGUGGGUGUGCUGUAGAUGUCUGUGUAGGUAUGGGUGUGCUGUAGAUCUUUGUAGGUGUAGGUAUGCUGUAGGUAUCUGGGUGUGGGUAUGCUGUAGAUGUCUGUGUAGGUGUGGAUAUGCUGUAGGUAUCUGGGUGUGCUGUAGGUGUCUGUGUGGCUCUUGCGGUCGCACUAGUGUGGAAUUCUCGGGUGUCAAGG
# B8: ENSMUSG00000029028.18|Lrrc47 (ssRNA)
# RNA: GGGAGUUCUACAGUCCGACGAUCGCUUCGAUAUCCGCAUGCUAGGCUCCUGUAGGUGUGGGUGUGCUGUAGGUGUCUGUGUGGGUGUGGGUGUGCUGUAGGUGUCUGUGUGGGUGUGGGUGUGCUAUAGGUAUCUGUGGGUGUGCUGUAGGUGUCUGUGUGGGUGUGCUGUAGGUGUCUGUGUAGGUGUGGGUGUGCUGUAGGUGUCUGUGUGGGUGUGCUAGGUGUCUGUAUAGGUGUGGGUGUGCUGUAGAUGUCUGUGUAGGUAUGGGUGUGCUGUAGAUCUUUGUAGGUGUAGGUAUGCCUCUUGCGGUCGCACUAGUGUGGAAUUCUCGGGUGUCAAGG
# B9: ENSMUSG00000029028.16|Lrrc47 (ssRNA)
# RNA: GGGAGUUCUACAGUCCGACGAUCGCUUCGAUAUCCGCAUGCUAGGUCCGCUGACAGGCUCCUGUAGGUGUGGGUGUGCUGUAGGUGUCUGUGUGGGUGUGGGUGUGCUGUAGGUGUCUGUGUGGGUGUGGGUGUGCUAUAGGUAUCUGUGGGUGUGCUGUAGGUGUCUGUGUGGGUGUGCUGUAGGUGUCUGUGUAGGUGUGGGUGUGCUGUAGGUGUCUGUGUGGGUGUGCUAGGUGUCUGUAUAGGUGUGGGUGUGCUGUAGAUGUCUGUGUAGGUAUGGGUGUGCUGUAGAUCUUUGUAGCUCUUGCGGUCGCACUAGUGUGGAAUUCUCGGGUGUCAAGG
# B10: ENSMUSG00000029028.27|Lrrc47 (ssRNA)
# RNA: GGGAGUUCUACAGUCCGACGAUCGCUUCGAUAUCCGCAUGCUAUAGGUGUCUGUGUGGGUGUGGGUGUGCUAUAGGUAUCUGUGGGUGUGCUGUAGGUGUCUGUGUGGGUGUGCUGUAGGUGUCUGUGUAGGUGUGGGUGUGCUGUAGGUGUCUGUGUGGGUGUGCUAGGUGUCUGUAUAGGUGUGGGUGUGCUGUAGAUGUCUGUGUAGGUAUGGGUGUGCUGUAGAUCUUUGUAGGUGUAGGUAUGCUGUAGGUAUCUGGGUGUGGGUAUGCUGUAGAUGUCUGUGUAGGUGUGGAUAUGCCUCUUGCGGUCGCACUAGUGUGGAAUUCUCGGGUGUCAAGG
# B11: ENSMUSG00000029028.22|Lrrc47 (ssRNA)
# RNA: GGGAGUUCUACAGUCCGACGAUCGCUUCGAUAUCCGCAUGCUAGUAGGUGUCUGUGUGGGUGUGGGUGUGCUGUAGGUGUCUGUGUGGGUGUGGGUGUGCUAUAGGUAUCUGUGGGUGUGCUGUAGGUGUCUGUGUGGGUGUGCUGUAGGUGUCUGUGUAGGUGUGGGUGUGCUGUAGGUGUCUGUGUGGGUGUGCUAGGUGUCUGUAUAGGUGUGGGUGUGCUGUAGAUGUCUGUGUAGGUAUGGGUGUGCUGUAGAUCUUUGUAGGUGUAGGUAUGCUGUAGGUAUCUGGGUGUGGGUAUGCUCUUGCGGUCGCACUAGUGUGGAAUUCUCGGGUGUCAAGG
# B12: ENSMUSG00000029028.15|Lrrc47 (ssRNA)
# RNA: GGGAGUUCUACAGUCCGACGAUCGCUUCGAUAUCCGCAUGCUAGACUGUGGUCCGCUGACAGGCUCCUGUAGGUGUGGGUGUGCUGUAGGUGUCUGUGUGGGUGUGGGUGUGCUGUAGGUGUCUGUGUGGGUGUGGGUGUGCUAUAGGUAUCUGUGGGUGUGCUGUAGGUGUCUGUGUGGGUGUGCUGUAGGUGUCUGUGUAGGUGUGGGUGUGCUGUAGGUGUCUGUGUGGGUGUGCUAGGUGUCUGUAUAGGUGUGGGUGUGCUGUAGAUGUCUGUGUAGGUAUGGGUGUGCUGUAGAUCUCUCUUGCGGUCGCACUAGUGUGGAAUUCUCGGGUGUCAAGG
# B13: ENSMUSG00000029028.23|Lrrc47 (ssRNA)
# RNA: GGGAGUUCUACAGUCCGACGAUCGCUUCGAUAUCCGCAUGCUAGUCUGUGUGGGUGUGGGUGUGCUGUAGGUGUCUGUGUGGGUGUGGGUGUGCUAUAGGUAUCUGUGGGUGUGCUGUAGGUGUCUGUGUGGGUGUGCUGUAGGUGUCUGUGUAGGUGUGGGUGUGCUGUAGGUGUCUGUGUGGGUGUGCUAGGUGUCUGUAUAGGUGUGGGUGUGCUGUAGAUGUCUGUGUAGGUAUGGGUGUGCUGUAGAUCUUUGUAGGUGUAGGUAUGCUGUAGGUAUCUGGGUGUGGGUAUGCUGUAGCUCUUGCGGUCGCACUAGUGUGGAAUUCUCGGGUGUCAAGG
# Molecular target: TDP-43 (Homo sapiens, UniProt Q13148 1-414)
# Sequence (Q13148 whole entry): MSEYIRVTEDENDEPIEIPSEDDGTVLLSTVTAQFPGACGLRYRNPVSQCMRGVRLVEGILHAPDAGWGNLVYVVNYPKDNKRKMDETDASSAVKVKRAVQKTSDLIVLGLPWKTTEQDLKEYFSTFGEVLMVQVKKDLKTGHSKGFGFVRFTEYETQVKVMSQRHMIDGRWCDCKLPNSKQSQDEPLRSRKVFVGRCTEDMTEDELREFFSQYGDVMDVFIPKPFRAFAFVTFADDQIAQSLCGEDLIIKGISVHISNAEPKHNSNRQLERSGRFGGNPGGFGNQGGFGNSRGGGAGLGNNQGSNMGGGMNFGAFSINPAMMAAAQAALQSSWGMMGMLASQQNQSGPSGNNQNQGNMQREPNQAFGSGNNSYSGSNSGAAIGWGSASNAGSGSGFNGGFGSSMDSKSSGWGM
# Experiment: RNA Bind-n-Seq with designed 260-mer pool; 25 mM Tris-HCl, 150 mM KCl, 3 mM MgCl2, BSA (printed 500 mg/mL), 20 units/mL SUPERase IN; pH not stated; 500 nM RNA pool, 1 h, 4 C; TDP-43 5, 50, 500 nM; high values mean tight binding
# Settings: protein: recombinant; tags: SBP (GST cleaved off with PreScission; pGEX-GST-SBP)
# In short: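 Binding (R) is the ratio of each oligo's mapped-read-normalized abundance in the bound fraction to its abundance in the input. To obtain it, SBP-tagged recombinant TDP-43 (5, 50 or 500 nM) on streptavidin beads was incubated with 500 nM of an in vitro-transcribed 260-nt 3′ UTR oligo pool for 1 h at 4 °C in 25 mM Tris-HCl, 150 mM KCl, 3 mM MgCl2, BSA and SUPERase IN. The RNA retained after washing was released with biotin, then reverse transcribed, amplified by PCR and sequenced.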
row,Binder,binding signal
1,B1,0.346 R (bound/input frequency ratio)
2,B2,0.346 R (bound/input frequency ratio)
3,B3,0.929 R (bound/input frequency ratio)
4,B4,0.432 R (bound/input frequency ratio)
5,B5,8.61 R (bound/input frequency ratio)
6,B6,6.07 R (bound/input frequency ratio)
7,B7,5.4 R (bound/input frequency ratio)
8,B8,5.03 R (bound/input frequency ratio)
9,B9,6.62 R (bound/input frequency ratio)
10,B10,5.47 R (bound/input frequency ratio)
11,B11,5.37 R (bound/input frequency ratio)
12,B12,6.93 R (bound/input frequency ratio)
13,B13,5.87 R (bound/input frequency ratio)
